Screens as filed in PubChem BioAssay.
The list is not random: actives were taken first. Their share in the collection is about 19%.
DT40 TDP1 CPT: growth inhibition of DT40 Tdp1-/-;hTDP1 cells with camptothecin (screen for TDP1 inhibitors) | chicken DT40 Tdp1-/-;hTDP1 cells + 20 nM CPT, ATP luminescence, 48 h | Potency, µM (titrated, usually from 46.2 µM), inactives show at the top dose activity change, negative = growth inhibition, actives largely listed as inhibitors | actives 12% (n = 420,000) | AID 686979; note: potency is the fitted concentration of half-maximal effect; nearly all actives have a fitted effect of over 55% in size
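Cell growth measured by CellTiter-Glo luminescence after a minimum 48 h, 37 C compound exposure with 20 nM CPT in Tdp1-knockout DT40 cells stably expressing hTDP1, seeded 400/well; qHTS titration format.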
IL-1B inflam inh: inflammasome signaling inhibition, IL-1 beta readout | actives 4.7% (n = 360,000) | AID 743279 | activity change, % at 57.5 µM | THP-1 LPS/ATP IL-1B secretion, AlphaLISA, 16 h; active compounds read low; in the data active = activity change below about -50%; inconclusive = mostly about -30% to -49%
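THP-1 cells pretreated 1 hr with compounds (up to 57.5 uM final), then stimulated with LPS (250 ng/mL final) plus ATP (1.25 mM final); secreted IL-1B measured by AlphaLISA after 16 hr, decreased signal indicating inhibition.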
HT1080-NT tox: kills 2HG-producing HT-1080-NT fibrosarcoma cells; actives 1.6% (n = 360,000); Potency, µM (titrated, usually from 46.1 µM), inactives show at the top dose activity, negative = less viability, actives largely listed as cytotoxic; HT-1080-NT fibrosarcoma viability, CellTiter-Glo ATP luminescence, 48 h;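 note: NT is the 2HG producing partner of a matched IDH1 knockdown line; potency is the fitted concentration of half-maximal effect; 0% = DMSO-treated cells and -100% = media-only wells without cells; nearly all actives have a fitted effect of over 55% in size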
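Toxicity toward the 2HG-producing NT line was scored as %Activity, normalised to DMSO and no-cell wells, from CellTiter-Glo luminescence after 48 hours' treatment.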
HT1080 IDH1KD tx: HT-1080 IDH1 knockdown cell toxicity (counter line); HT-1080 IDH1 knockdown viability, ATP luminescence, 48 h; actives 2% (n = 360,000); Potency, µM (titrated, usually from 46.1 µM), for the others: at the top dose activity, negative = toxicity, most hits filed as cytotoxic;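 note: potency is the fitted concentration of half-maximal effect; 0% = DMSO wells and -100% = cell-free medium wells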
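IDH1KD HT-1080 cells, 750/well, RPMI + 5% FBS; compound pinned after 2 h settling; 48 h, 37 °C; CellTiter-Glo luminescence; % activity normalised to DMSO and no-cell wells; curves fitted, classed by r2 and efficacy.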
DT40 TDP1 no CPT: qHTS for Inhibitors of human tyrosyl-DNA phosphodiesterase 1 (TDP1): qHTS in cells in absence of CPT | DT40 Tdp1-/- hTDP1 cells, no CPT, ATP luminescence, 48 h | Potency, µM (doses to about 46.2 µM), for inactives: at the top dose activity change, negative = growth inhibition, actives largely listed as inhibitors | actives 15% (n = 420,000); note: potency is the fitted concentration of half-maximal effect; nearly all actives have a fitted effect of over 55% in size
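Growth kinetics read by CellTiter-Glo luminescence after ≥48 hr at 37 °C. Cells: DT40 Tdp1-/- stably carrying human TDP1, 400 per well, compound exposure in the absence of CPT (DMSO vehicle).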
* = called active by the depositor; i = inactive; ? = inconclusive; · = no result given; ! = a repeat was not active. Unless noted, calls come from the whole dose curve; as a rule, active = well fitted curve in the direction sought with a large enough effect; inconclusive = small, poorly fitted or top-dose-only effect, or another doubt; inactive = no such curve, though single readings can be large; an effect the other way counts as inactive or inconclusive. Unless noted, % is set by controls: 0 for no effect and ±100 for the full control effect.

SMILES	DT40 TDP1 CPT	IL-1B inflam inh	HT1080-NT tox	HT1080 IDH1KD tx	DT40 TDP1 no CPT
O=C(CCOc1ccccc1)N(Cc1cccnc1)c1nc2c(F)cc(F)cc2s1	18µM*	·	·	·	26µM*
CC(C)(C)n1ncc2c(=O)n(CC(=O)Nc3ccccc3)cnc21	-27%	-1	-1%	-3%	-28%
Oc1ccccc1/C=N/Nc1cc(N2CCCC2)nc(N2CCCC2)n1	12µM*	-103*	-2%	-12%	12µM*
Cn1c(-c2ccsc2)c(-c2cccs2)c2cc(Br)ccc21	?	10	-1%	-3%	?
CCC(C)C(=O)Nc1nnc(SCC(=O)NC(C)(C)C)s1 (stereo not drawn)	2%	-9	1%	5%	-13%
O=[N+]([O-])c1cc(-c2ccccc2)cc([N+](=O)[O-])c1O	?	20	18µM*	?	18µM*
Nc1nc2ccc(Cl)cc2cc1C(=O)NCCc1c[nH]c2ccccc12	8.2µM*	-14	?	?	?
Cn1c(=O)c2c(nc(CN3CCN(C(c4ccccc4)c4ccccc4)CC3)n2CC(N)=O)n(C)c1=O	-26%	15	-14%	7%	-13%
CCc1ccc(-c2nn(CC(=O)NC3CCCCC3)c3c2cnc2ccc(C)cc23)cc1	-10%	·	·	·	-5%
CCOc1ccc2nc(SCC(=O)NCC3CCCO3)c(C#N)cc2c1 (stereo not drawn)	?	12	-23%	-23%	?
CC1CCC(C(C)C)C(OC(=O)Cn2c(-c3ccc(F)cc3)[n+](C)c3ccccc32)C1 (stereo not drawn)	2.3µM*	-101*	18µM*	10µM*	2.3µM*
CCOC(=O)CC(=O)Nc1c(C)cc(C)cc1C	-2%	-16	7%	-1%	5%
Cc1ccsc1C(=O)NC1CCCN(Cc2ccc(Cl)cc2)C1 (stereo not drawn)	?	i	-1%	10%	15µM*
CCOc1ccc(CCNC(=O)CN2C(=O)NC3(CCCCC3)C2=O)cc1OCC	-14%	1	6%	6%	12%
CCN(CC)C(=O)Cn1c(=O)n(-c2ccc(OC)cc2OC)c(=O)c2c(C)c(C(=O)N(CC)CC)sc21	5%	·	·	·	17%
CCOC(=O)c1ccc(N=c2sc(C(=O)OC)cc(=O)n2CCCN2CCOCC2)cc1	15µM*	-57*!	?	?	15µM*
Cc1nn2c(NCCN3CCOCC3)c3c(nc2c1-c1ccccc1)CCCC3	2.6µM*	-15	0%	2%	5.8µM*
Clc1cccc(/C(Cc2nc3ccccc3[nH]2)=N\Nc2ccccc2)c1	?	-78*	?	?	?
CCn1c(SCC(=O)NC2CCCCC2)nc2ccccc2c1=O	7%	11	1%	5%	-22%
Cc1cccc(N(C)c2cc(C)nc3nc(C)nn23)c1	16µM*	75	-16%	-3%	?
O=C(OCC(=O)N1CCc2ccccc21)c1c2c(nc3ccccc13)CCCC2	16µM*	-20	-15%	?	23µM*
S=C(Nc1cccc(Cl)c1)Nc1ccccc1Oc1ccccc1	?	-21	?	?	21µM*
COc1ccc(CCn2c(=N)c(S(=O)(=O)c3ccc(C)cc3)cc3c(=O)n4ccccc4nc32)cc1	-10%	-3	-7%	-1%	-20%
COc1ccc2c(c1)c1c(c(=O)n(-c3ccccc3C)c(=O)n1Cc1c(F)cccc1Cl)n2C	-8%	·	·	·	-26%
Cc1cccc(C(=O)Nc2ccc3oc(-c4ccncc4)nc3c2)c1	21µM*	·	·	·	12µM*
SMILES	DT40 TDP1 CPT	IL-1B inflam inh	HT1080-NT tox	HT1080 IDH1KD tx	DT40 TDP1 no CPT
COc1ccc(CCC(=O)Nc2ncc(C)s2)cc1	1%	-11	4%	0%	-13%
Cc1cccc(C=CC(=O)c2ccccc2)c1	?	-28	-2%	-16%	23µM*
COC(=O)N/N=C/c1cc(Cl)cc(Cl)c1OCc1ccc(F)cc1	?	-5	-5%	7%	?
COc1ccccc1N1CCN(C(=O)CN2C(=O)c3cccc4cccc(c34)C2=O)CC1	26µM*	?	3%	9%	?
COc1ccc(C2=NN(CC(=O)NCCc3ccccc3)C(=O)CC2)cc1	-1%	·	·	·	-15%
CCCCCCCCCCCCCCCCCCN(CCCCCCCCCCCCCCCCCC)c1ccc(/C=C/c2ccc(C=O)cc2)cc1	-9%	·	·	·	6%
CC(=O)NCC(c1cccs1)S(=O)(=O)c1ccc(F)cc1 (stereo not drawn)	2%	0	11%	4%	-1%
COc1ccc(-c2cc(C(=O)N(C)Cc3ccccc3F)c3ccccc3n2)cc1OC	?	?	-13%	-19%	18µM*
CCc1nc2ccc(C(=O)N(CC)CCN(C)C)cn2c1N(CC)C(=O)NCCc1ccccc1	4%	-23	-5%	15%	-1%
COc1cccc(CNC(=O)[C@@H]2CCCN2C(=O)[C@H]2CCCCN2C(=O)OC(C)(C)C)c1	-19%	0	12%	9%	-14%
CN(C)CCCNc1nc(-c2ccc(Cl)cc2)nc2ccccc12	?	-62*	?	?	?
CN(c1ccccc1)S(=O)(=O)c1cc(C(=O)N2CCN(c3ccccn3)CC2)ccc1Cl	9.2µM*	?	-1%	-10%	7.3µM*
CS(=O)(=O)Nc1ccc2c(c1)[C@H]1C[C@H](CC(=O)NCc3cccc(F)c3)O[C@@H](CO)[C@H]1O2	-18%	-14	-11%	0%	-27%
Cc1cc(C)c(C)c(S(=O)(=O)N2CCN(CC(=O)Nc3sccc3C#N)CC2)c1C	26µM*	17	-13%	?	?
CN(C)Cc1csc(NC(=O)Nc2ccccc2C(C)(C)C)n1	?	0	-9%	12%	-20%
CCOc1ccccc1C1NC(=O)CCC1[N+](=O)[O-] (stereo not drawn)	13%	5	25%	3%	-1%
COc1ccc(C(=O)Cn2c(Br)nc3c2c(=O)n(C)c(=O)n3C)cc1OC	?	29	-2%	-5%	?
